Data taken from PubChem BioAssay AID449762 (Southern Research Specialized Biocontainment Screening …, 2010).
The whole screen tested about 330,000 compounds, of which about 1,900 (0.58%) were called active. Roughly 4% stayed inconclusive and do not appear here. These entries were drawn from the full list. Potency and affinity values are given separately. Values without a mark were called inactive. Cut-off read from the data, not from the text of the source: inconclusive = inhibition above about 70% without an active follow-up result; inactive = below that.

test: M. tuberculosis growth inhibition, HTS (AID 449762);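 note: bacterial growth assessed after seven days of incubation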; settings: M. tuberculosis H37Rv growth inhibition, 7H9 media; at 25 µM; active compounds read high

**Q.** Which inhibition does the source give for `CSC(=S)N/N=C/c1ccc(Br)cc1` here?
**A.** 57.5%

**Q.** With `CSC(=S)N/N=C/c1ccc(N(C)C)cc1` as the molecule, how does the inhibition read?
**A.** 3.05%

**Q.** With `COc1ccccc1N1C(=O)CC(N(O)c2ccccc2)C1=O` (configuration not stated) as the molecule, how does the inhibition read?
**A.** 7.06%

**Q.** Which inhibition does the source give for `COc1ccccc1N(O)C1CC(=O)N(c2ccc(F)cc2)C1=O` (configuration not stated) here?
**A.** 10.9%

**Q.** For `Cc1ccc(/C=N/NC(=S)N2CCOCC2)cc1`, which inhibition is on record?
**A.** -4.55%

**Q.** For `S=C(N/N=C/c1ccc(Cl)cc1)N1CCOCC1`, which inhibition is on record?
**A.** 10.7%

**Q.** Which inhibition does the source give for `N#Cc1c(N)nc(Sc2ccc(Cl)cc2)c(C#N)c1-c1ccccc1Cl` here?
**A.** 7.13%

**Q.** For `O=C(O)CCCNS(=O)(=O)Cc1ccccc1`, which inhibition is on record?
**A.** 2.38%

**Q.** With `COc1cc(OC)nc(Oc2ccccc2C(=O)Oc2ccccc2Cl)n1` as the molecule, how does the inhibition read?
**A.** 3.91%

**Q.** For `COc1cc(OC)nc(Oc2ccccc2C(=O)Oc2ccc(C)cc2)n1`, which inhibition is on record?
**A.** -5.69%

**Q.** For `O=C(NCc1ccccc1)N1CCC(CO)(Cc2cccc(F)c2)CC1`, which inhibition is on record?
**A.** 1.55%

**Q.** For `CC(=O)c1sc(NC(=O)c2c(F)cccc2F)nc1-c1ccccc1`, which inhibition is on record?
**A.** 3.31%

**Q.** For `CCCOc1ccc(NC2=CC(=O)CC(C)(C)C2)cc1`, which inhibition is on record?
**A.** 0.84%

**Q.** For `CCCCCOc1ccc(NS(C)(=O)=O)cc1`, which inhibition is on record?
**A.** -0.68%

**Q.** Which inhibition does the source give for `COc1ccccc1NS(=O)(=O)c1ccc(O)c(C(=O)OCc2cccc([N+](=O)[O-])c2)c1` here?
**A.** -3.81%

**Q.** With `O=C(NCC1CCCO1)C(c1cccs1)N(Cc1cccs1)C(=O)c1ccc(-c2ccccc2)[nH]1` (configuration not stated) as the molecule, how does the inhibition read?
**A.** 0.19%

**Q.** Which inhibition does the source give for `O=C(NCC1CCCO1)C(c1cccs1)N(Cc1ccccc1)C(=O)c1ccc(-c2ccccc2)[nH]1` (configuration not stated) here?
**A.** 14.9%

**Q.** For `COc1cc(NC(=S)NCCCO)c(OC)cc1Cl`, which inhibition is on record?
**A.** -4.61%

**Q.** Which inhibition does the source give for `CC(=O)c1ccc(C(=O)N2CCCC(CCC(=O)N(C)CCc3ccccn3)C2)s1` (configuration not stated) here?
**A.** -4.61%

**Q.** Which inhibition does the source give for `Cc1c(CN2CCC(CO)(Cc3ccccc3)CC2)c2ccccc2n1C` here?
**A.** -7.19%

**Q.** Which inhibition does the source give for `OCC1(Cc2cccc(C(F)(F)F)c2)CCN(Cc2cc(F)cc(F)c2)CC1` here?
**A.** 14%

**Q.** For `O=C(CN(C(=O)CCC(=O)Nc1nccs1)c1ccc(F)cc1)NCc1ccccc1`, which inhibition is on record?
**A.** -3.51%

**Q.** For `CCOC(=O)Cn1cc(-c2ccccc2)nn1`, which inhibition is on record?
**A.** -3.68%

**Q.** Which inhibition does the source give for `O=c1cc(O)c2sc3nc(-c4ccccc4)cc(C(F)(F)F)c3c2[nH]1` here?
**A.** 5.22%

**Q.** For `Cc1cc(C(F)(F)F)c2c(n1)sc1c(O)cc(=O)[nH]c12`, which inhibition is on record?
**A.** -2.51%

**Q.** For `COc1cc(/C=C2\SC(=S)N(N3CCOCC3)C2=O)cc(OC)c1OC`, which inhibition is on record?
**A.** 3.16%

**Q.** Which inhibition does the source give for `Cc1ccc(C(C)C)c(OCC(=O)NS(=O)(=O)c2ccc(Cl)cc2)c1` here?
**A.** -3.31%
